Screens as filed in PubChem BioAssay.
FAS-TE inh = inhibitors of human fatty acid synthase thioesterase domain; recombinant FAS-TE, OMFH fluorogenic substrate, fluorescence endpoint; inhibition, % at 15 µM; P49327; 360,000 tested, 0.67% active;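 active means compounds whose normalised, plate-corrected inhibition of enzyme fluorescence in the single-dose primary screen is 50% or more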;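 further: 0% = DMSO with enzyme and 100% = substrate without enzyme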
Calb FLC = C. albicans growth modulation with fluconazole. C. albicans CaCi-2 (fluconazole-resistant clinical isolate) + fluconazole, Alamar Blue growth, 48 h. growth inhibition, % (no concentration beside the values). 300,000 tested, 0.57% active. AID 1979;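 active means growth inhibition above about 58% in most replicates, limit read from the data, passing the limit was not always enough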;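 further: all wells also contain fluconazole at 8 µg/ml as a sub-toxic cotreatment; 0% = median of DMSO wells and 100% = median of geldanamycin control wells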
Mot1-301 SUMO = blocks SUMOylation pathway, rescuing yeast Mot1-301 growth. S. cerevisiae Mot1-301 growth rescue, ATP luminescence, 38.5C; percent above DMSO median, 100 means doubled. 320,000 tested, 1% active. growth rescue, % at 18.8 µM;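 active means every valid replicate shows activation above 250% relative to neutral control wells; inactive means the rest, any valid replicate at or below 250%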;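 further: OY570 slx delta 5 strain wells were the positive control but not used for scaling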
ATG4B inhibitor = ATG4B (human) cysteine protease inhibition | ATG4B cleavage of LC3-PLA2, NBD-HPC fluorescence, 1 h | inhibition, % at 8.33 µM | 340,000 tested, 0.51% active | AID 504462; in the data active means inhibition above about 40%
Target sequence (Q9Y4P1 whole entry, looked up): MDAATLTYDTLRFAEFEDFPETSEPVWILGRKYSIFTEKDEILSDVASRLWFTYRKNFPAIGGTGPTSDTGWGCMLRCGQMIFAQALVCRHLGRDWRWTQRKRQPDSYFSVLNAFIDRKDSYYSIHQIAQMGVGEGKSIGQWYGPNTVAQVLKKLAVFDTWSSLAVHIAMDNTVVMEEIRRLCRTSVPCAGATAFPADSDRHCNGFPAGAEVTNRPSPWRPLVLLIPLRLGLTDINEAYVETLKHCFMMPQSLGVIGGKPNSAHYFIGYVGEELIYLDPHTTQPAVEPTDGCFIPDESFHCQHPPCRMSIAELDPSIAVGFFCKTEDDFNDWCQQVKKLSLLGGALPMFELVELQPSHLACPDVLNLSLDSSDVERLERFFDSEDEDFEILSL
NadD inh = blocks S. aureus nicotinate mononucleotide adenylyltransferase; purified NadD enzyme, colorimetric absorbance read-out; inhibition, % at 20 µM; 360,000 tested, 0.78% active; in the data active means inhibition above about 26%
FAS-TE inh conf = confirmation of human fatty acid synthase thioesterase inhibitors; shares compounds with FAS-TE inh; inhibition, % at 15 µM; 2,300 tested, 45% active; recombinant FAS-TE, OMFH fluorogenic substrate, fluorescence;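 active means compounds inhibiting the enzyme by at least 50% at 15 µM in any one of the replicates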;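 further: 0% = enzyme with DMSO only and 100% = wells lacking enzyme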
* marks the source's active call; other numbers are inactive results; ? = inconclusive; . = not tested or not shown. Sampled rows, rich in hits. Any-hit rate of the full collection: about 3.1%.

SMILES	FAS-TE inh	Calb FLC	Mot1-301 SUMO	ATG4B inhibitor	NadD inh	FAS-TE inh conf
CCOCCCn1c(=NC(=O)c2cccs2)c(C#N)cc2c(=O)n3cccc(C)c3nc21	55*	2	-5	-6	10	10
CC(=O)Nc1c(C(=O)c2ccc(F)cc2)oc2ccccc12	-1	-11	-11	10	-3	.
O=C(NCCc1cccc(F)c1)C1CCC(=O)N(CCCc2ccccc2)C1 (stereo not given)	-1	-4	10	1	-4	.
O=C(C1CCN(S(=O)(=O)c2cccnc2)CC1)N1CCN(c2ccccc2Cl)CC1	-2	-1	25	1	-4	.
COc1cc(CN2CCC(C(=O)NCC(C)(C)CN(C)C)CC2)ccc1OCc1ccccc1	-4	6	2	-4	-8	.
C[C@H](CO)N1C[C@H](C)[C@@H](CN(C)S(=O)(=O)c2ccc(F)cc2)Oc2c(NC(=O)Nc3ccc(C(F)(F)F)cc3)cccc2C1=O	50*	.	-20	-38	-14	47
CCCCSc1nc2ccc(Nc3nc(N4CCOCC4)nc(N4CCOCC4)n3)cc2s1	86*	-1	-10	-1	6	42
CCc1noc(C)c1C(=O)OC(C)C(=O)Nc1cc([N+](=O)[O-])ccc1OC (stereo not given)	75*	-6	13	-10	-10	33
CCOC(=O)c1ccc(N=C2SC(C(=O)NC)CC(=O)N2Cc2ccc(F)cc2)cc1 (stereo not given)	6	-4	-29	1	-12	.
CCc1ccc2c(c1)C(c1ccc(N3CCOCC3)cc1)=NNC(c1ccncc1)=N2	6	-7	-13	4	7	.
COc1ccc(/C=C(\NC(=O)c2ccc([N+](=O)[O-])cc2)C(=O)NCCCN2CCOCC2)cc1	76*	10	-25	-1	-2	79*
COc1ccc2[nH]c3c(c2c1)CCN1C(=O)C(CC(=O)NCc2ccco2)C[C@H](C(=O)N2CCOCC2)[C@@]31CCC1CCCC1 (stereo not given in full)	65*	.	.	-9	3	76*
O=c1[nH]c2ccc([N+](=O)[O-])cc2nc1/C=C(\O)c1ccccc1	3	3	117	-1	6	.
O=C(COC(=O)c1cc(Cl)ccc1O)NNC(=O)c1ccccc1F	-2	.	0	-6	2	.
C/C(=N/NC(=O)c1ccc(Br)o1)c1cccc(NC(=O)c2ccc(F)cc2)c1	5	-6	-2	-11	2	.
O=C(Nc1cc(Cl)ccc1N1CCCC1)C1=COCCO1	4	.	5	1	-1	.
CCN1CCN(C(=O)c2ccc3c(c2)S(=O)(=O)c2ccccc2C3=O)CC1	-2	3	38	-2	5	.
COc1cccc(/C=C2\SC(=S)N(NS(=O)(=O)c3ccc(C)cc3)C2=O)c1OC	2	21	4	.	10	.
C=CCNC(=O)/C(=C\c1ccc(OC)cc1)NC(=O)c1ccc([N+](=O)[O-])cc1	76*	1	6	-14	-2	83*
O=C(NNc1nc(-c2ccccc2)c2cc(Br)ccc2n1)c1ccc(S(=O)(=O)N2CCOCC2)cc1	80*	11	87	-4	24	20
CC1CCC(C(C)C)C(OC(=O)Cn2c(-c3ccccc3)[n+](C)c3ccccc32)C1 (stereo not given)	-5	17	-22	6	4	.
NC(=O)c1ccsc1NC(=O)COC(=O)c1ccccn1	-5	.	-9	1	6	.
Cc1ccc(Cn2c(C)nc3ccc([N+](=O)[O-])cc3c2=O)cc1	75*	2	153	2	1	59*
O=C(CN1C(=O)NC2(CCCC2)C1=O)NCc1ccco1	-3	.	5	-10	-7	.
O=C(NCCc1ccc(F)cc1)C1CCCO1 (stereo not given)	-4	-3	-5	-4	-2	.
SMILES	FAS-TE inh	Calb FLC	Mot1-301 SUMO	ATG4B inhibitor	NadD inh	FAS-TE inh conf
CCOc1ccccc1N(CC(=O)NC1CCCCC1)C(=O)c1nsc(Cl)c1Cl	50*	-14	-8	0	-7	18
C[C@H]1CN([C@@H](C)CO)C(=O)c2cccc(NC(=O)Nc3ccc(C(F)(F)F)cc3)c2O[C@@H]1CN(C)S(=O)(=O)c1ccc(Cl)cc1	58*	.	-2	-12	-9	-1
O=S(=O)(NCc1ccccc1)NCc1ccccc1F	-5	-39	-8	0	-1	.
COc1ccc(/C=C(/C(=O)c2ccc(Cl)cc2Cl)n2cncn2)cc1	-9	18	.	-8	-2	.
O=C(NCCCO)c1ccc2nc(-c3ccco3)c(-c3ccco3)nc2c1	-6	.	.	0	11	.
O=C(NC1CCCCC1)C1CC(=O)N(c2cccc([N+](=O)[O-])c2)C1 (stereo not given)	80*	11	-5	-4	13	84*
Cc1cc(/C=C2\C(=N)N3N=C(C(C)C)SC3=NC2=O)c(C)n1Cc1ccccc1	-3	-9	19	-3	-6	.
Cc1nn(CCc2nn[nH]n2)c2nc(-c3ccc(C4CCCCC4)cc3)cc(C(F)(F)F)c12	69*	-4	-29	29	28	14
CCC(C)(C)c1ccc(Oc2cccc(C(=O)O)c2)cc1	-6	20	4	25	-5	.
CC(C)(C)c1ccc(C(=O)NCCC(=O)Nc2cc(Cl)ccc2N2CCOCC2)cc1	67*	.	-11	-15	-1	67*
CCN1C(=O)[C@H]2[C@@H](c3ccc(-c4ccc(OC)cc4)cc3)N[C@@](CC(C)C)(C(=O)OC)[C@H]2C1=O	19	-3	19	-9	-6	.
O=C(Nc1nc(-c2ccccc2)c(C(=O)c2ccccc2)s1)c1ccc(S(=O)(=O)N2CCCCC2)cc1	86*	10	-24	-7	9	9
O=[N+]([O-])c1ccc(-c2nc(Nc3cccc(O)c3)c3ccccc3n2)cc1	56*	-2	-3	21	12	54*
CCOc1ccc(S(=O)(=O)N2CCC(C(=O)Nc3ccc(C)c(S(=O)(=O)N4CCOCC4)c3)CC2)cc1	52*	.	.	-17	-6	29
CCCC(C)c1nnc(NC(=O)c2cc(C(=O)OC)cc([N+](=O)[O-])c2)s1 (stereo not given)	55*	20	-1	5	1	58*
Cc1ccc(N=Nc2ccc(O)c3ncccc23)cc1	4	?	-20	-9	15	.
C=CCNC(=O)c1onc(CSc2cccc(Cl)c2)c1C(=O)O	-7	12	0	-5	-2	.
CCCC(=O)OCCNc1cc(Sc2nccn2C)c2nonc2c1[N+](=O)[O-]	62*	14	5	-1	-2	62*
COc1ccc([C@H]2CC(=O)C=C(c3cc(OC)ccc3OC)C2)cc1	25	.	-15	6	-7	.
Cc1cc(C)c(C#N)c(N2CCN(Cc3ccc4c(c3)OCO4)CC2)n1	61*	-19	6	13	-12	26
